Only a selection was taken, and hits are over-represented in it overall.
ROS inducer: inducers of reactive oxygen species in cancer cells; ROS induction (% of piperlongumine), % at 10 µM; 46,000 tested, 2% active; AID 624156; U2OS ROS induction, H2DCF-DA fluorescence; in the data active = ROS induction above about 79%, passing the limit was not always enough; inconclusive = no clear call, values can overlap the other calls
YB-1 expression: YB-1 expression inhibition | U2OS, qRT-PCR YB-1 vs CDIP delta delta Cp, 16 h; hits give high values; zero = DMSO, each unit about twofold | 30,000 tested, 0.37% active | delta delta Cp (YB-1 minus CDIP) (test concentration not listed) | AID 434959;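 active = delta delta Cp rounded down to an integer at or above 3, about 3 SD of DMSO wells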;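 note: higher means less YB-1 transcript or more CDIP transcript relative to DMSO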
NOMO-1 viab: STK33 inhibitor candidate reducing NOMO-1 cell viability; NOMO-1 AML viability, CellTiter-Glo luminescence, 72 h; inhibition, % (no concentration beside the values); 37,000 tested, 7.5% active; AID 2330; in the data active = inhibition above about 80%; inconclusive = no clear call, values can overlap the other calls
PD-1 reversal: reversal of PD-1 mediated T-cell inhibition; primary human CD4 T cells, PD-L1 beads, CellTiter-Glo 96 h; activation, % (concentration not given with the values); 29,000 tested, under 10 active; AID 2316; call rule not given here
Of the large screens only hits and unclear results are named; the others gave an inactive call.

C[C@@H]1CN([C@@H](C)CO)C(=O)c2cc(NS(=O)(=O)c3ccc(Cl)cc3)ccc2O[C@H]1CN(C)Cc1ccc(-c2ccccc2)cc1	ROS inducer inconclusive, NOMO-1 viab 106.3
CCNc1sc(S(=O)(=O)CC)nc1S(=O)(=O)c1ccc(C)cc1	none (no result: YB-1 expression, NOMO-1 viab, PD-1 reversal)
COC(=O)C1=C(C)Nc2ncnn2C1c1ccccc1[N+](=O)[O-] (configuration not stated)	none (no result: YB-1 expression)
COc1cccc(C(=O)c2sc3nsc(SCc4ccccc4)c3c2N)c1	ROS inducer 335.4
COc1ccc(C(=O)Cn2c3ccccc3n3nc(-c4ccccc4)nc23)cc1OC	none (no result: YB-1 expression)
COc1ccc([C@@H]2C=C(C(=O)O)O[C@H](OCc3ccc(CO)cc3)C2)cc1	none (no result: NOMO-1 viab, PD-1 reversal)
C[C@@H]1CN([C@H](C)CO)C(=O)Cc2cc(NC(=O)NC3CCCCC3)ccc2O[C@H]1CN(C)Cc1ccc(C(F)(F)F)cc1	NOMO-1 viab 93 (no result: PD-1 reversal)
C=C(C)[C@@H]1CC=C(/C=N/NC(=O)CCCCCCC(=O)O)CC1	none (no result: NOMO-1 viab, PD-1 reversal)
C[C@@H]1CN([C@H](C)CO)C(=O)c2cc(NS(=O)(=O)c3cccs3)ccc2O[C@@H]1CN(C)Cc1ccc(-c2ccccc2)cc1	NOMO-1 viab 113
C[C@@H]1CN([C@H](C)CO)C(=O)Cc2cc(NC(=O)Nc3ccc(C(F)(F)F)cc3)ccc2O[C@@H]1CN(C)C(=O)Nc1ccc2c(c1)OCO2	NOMO-1 viab 113.2
COc1ccc(C(=O)C(C)Oc2ccc(NC(=O)c3cccc(OC)c3)cc2)cc1 (configuration not stated)	NOMO-1 viab 124.5 (no result: YB-1 expression)
COc1ccc(NC(=O)Nc2cccc3c2O[C@H](CN(C)Cc2ccc(C(=O)Nc4ccccc4N)cc2)[C@H](C)CN([C@H](C)CO)C3=O)cc1	NOMO-1 viab 140
O=C(CSc1nc(-c2ccccc2)cc(C(F)(F)F)n1)Nc1ccccc1Cl	none (no result: YB-1 expression)
C[C@@H]1CN([C@@H](C)CO)C(=O)c2cc(NC(=O)Cc3cn(C)c4ccccc34)ccc2O[C@H]1CN(C)Cc1ccc(C(=O)Nc2ccccc2N)cc1	none
COc1cc(OC)c(O[C@@H]2O[C@H](COC(=O)c3cc(O)c(O)c(O)c3)[C@@H](O)[C@H](O)[C@H]2O)c(OC)c1	YB-1 expression 5.6
O=C(/C=C/c1ccc(Cl)cc1Cl)NCC1CCCO1 (configuration not stated)	none (no result: YB-1 expression, NOMO-1 viab, PD-1 reversal)
C[C@@H]1CN([C@@H](C)CO)C(=O)c2cccc(NC(=O)C3CCCCC3)c2O[C@H]1CN(C)Cc1ccc(-c2ccccc2)cc1	NOMO-1 viab 81
Cc1ccc(NC(=O)Cn2nc(-c3cccc([N+](=O)[O-])c3)c3ccccc3c2=O)c(C)c1	none (no result: YB-1 expression)
CCCCCCCCCC/C=C\CCCCCCCc1cccc(O)c1C(=O)O	NOMO-1 viab 119
C[C@H]1CN([C@@H](C)CO)C(=O)Cc2cc(NS(=O)(=O)c3ccc(F)cc3)ccc2O[C@@H]1CN(C)Cc1ccc(Cl)c(Cl)c1	none
Cc1cc(=S)nc(-c2ccccn2)[nH]1	NOMO-1 viab 112
O=C1Cc2c([nH]c3ccc([N+](=O)[O-])cc23)-c2ccccc2N1	NOMO-1 viab 99
C[C@H](CO)N1C[C@H](C)[C@H](CN(C)Cc2ccc(-c3ccccc3)cc2)Oc2c(NC(=O)C3CC3)cccc2C1=O	none
Cc1ccc(CSc2nnc(-n3c(=O)c(C#N)cc4c(=O)n5ccccc5nc43)s2)cc1	ROS inducer 189 (no result: YB-1 expression, NOMO-1 viab, PD-1 reversal)
O=C(O)CCc1ccc(-c2ccccc2)n1-c1ccc([N+](=O)[O-])cc1	none (no result: ROS inducer, YB-1 expression, PD-1 reversal)
C[C@@H]1CN([C@@H](C)CO)C(=O)Cc2cc(NC(=O)Nc3ccc(C(F)(F)F)cc3)ccc2O[C@@H]1CN(C)Cc1ccc(C(F)(F)F)cc1	NOMO-1 viab 124 (no result: PD-1 reversal)
CC(C)c1ccc(NC(=O)CSc2n[nH]c(=O)n2C(C)c2ccccc2)cc1 (configuration not stated)	none (no result: YB-1 expression, NOMO-1 viab, PD-1 reversal)
COC(=O)CN(c1ccccc1)S(=O)(=O)c1ccc(C)cc1	none (no result: YB-1 expression, NOMO-1 viab, PD-1 reversal)
C[C@@H]1CN([C@H](C)CO)C(=O)Cc2cc(NC(=O)Nc3ccc(C(F)(F)F)cc3)ccc2O[C@H]1CN(C)S(=O)(=O)c1ccc(F)cc1	none
COc1cc(O)c(C(C)=O)c(OC)c1	none (no result: PD-1 reversal)
C[C@@H]1CN([C@H](C)CO)C(=O)Cc2cc(NC(=O)Nc3ccc(C(F)(F)F)cc3)ccc2O[C@H]1CN(C)S(=O)(=O)c1ccc(Cl)cc1	NOMO-1 viab 117.0
CSc1nc2ccc3nc(NC(=O)c4ccccc4C)sc3c2s1	none (no result: YB-1 expression, NOMO-1 viab, PD-1 reversal)
COCCOC(=O)N1C(=O)[C@@]2(c3ccccc31)[C@H](C(=O)NC[C@H](O)c1ccccc1)[C@H]1C(=O)O[C@H](c3ccccc3)[C@H](c3ccccc3)N1[C@@H]2c1ccc(OCCO)cc1	ROS inducer 84 (no result: NOMO-1 viab, PD-1 reversal)
CC1Sc2ccc(Cl)cc2C(=O)/C1=C/N(C)C (configuration not stated)	none (no result: YB-1 expression, NOMO-1 viab, PD-1 reversal)
C[C@@H]1CN([C@H](C)CO)C(=O)Cc2cc(NS(=O)(=O)c3cccs3)ccc2O[C@@H]1CN(C)Cc1ccc(Oc2ccccc2)cc1	NOMO-1 viab 118 (no result: PD-1 reversal)
Cn1ccnc1SCC(=O)N1c2ccccc2C(C)(c2ccc(Cl)cc2)CC1(C)C (configuration not stated)	none (no result: YB-1 expression, NOMO-1 viab, PD-1 reversal)
C[C@@H]1CN([C@@H](C)CO)C(=O)Cc2cc(NS(C)(=O)=O)ccc2O[C@@H]1CN(C)Cc1ccc(Cl)c(Cl)c1	ROS inducer 104
O=C(N/N=C/C[P+](c1ccccc1)(c1ccccc1)c1ccccc1)c1ccccc1O	none (no result: NOMO-1 viab, PD-1 reversal)
C[C@@H]1CN([C@H](C)CO)C(=O)c2cccc(NC(=O)C3CCCCC3)c2O[C@@H]1CN(C)Cc1ccc(-c2ccccc2)cc1	NOMO-1 viab 110
CC1CCCCN1C(=O)N1CCOCC1 (configuration not stated)	none (no result: YB-1 expression, NOMO-1 viab, PD-1 reversal)
Cc1ccc([N+](=O)[O-])cc1NC(=O)CSc1nnnn1-c1ccccc1	none (no result: YB-1 expression)
C[C@H]1CN([C@@H](C)CO)C(=O)Cc2cc(N(C)C)ccc2O[C@H]1CN(C)Cc1ccc(C(=O)Nc2ccccc2N)cc1	NOMO-1 viab 141
C[C@@H]1CN([C@H](C)CO)C(=O)c2cccc(NC(=O)C3CCCCC3)c2O[C@@H]1CN(C)Cc1ccc(Cl)c(Cl)c1	none
C/C=C(/C)C(=O)OC1C(OC(C)=O)c2c(ccc3ccc(=O)oc23)OC1(C)C (configuration not stated)	none
Cc1ccc(S(=O)(=O)Nc2ccc3c(c2)CC(=O)N([C@H](C)CO)C[C@H](C)[C@H](CN(C)Cc2ccc(Cl)c(Cl)c2)O3)cc1	NOMO-1 viab 100 (no result: PD-1 reversal)
Nc1cc(-c2ccccc2)c2ccccc2n1	none (no result: YB-1 expression, NOMO-1 viab, PD-1 reversal)
O=C(COc1ccccc1[N+](=O)[O-])Nc1cccc(Cl)c1N1CCOCC1	NOMO-1 viab 82.5 (no result: YB-1 expression)
C[C@H]1CN([C@@H](C)CO)C(=O)Cc2cc(NS(=O)(=O)c3ccc(Cl)cc3)ccc2O[C@H]1CN(C)Cc1ccc(Cl)c(Cl)c1	NOMO-1 viab 97
C[C@H]1CN([C@@H](C)CO)C(=O)Cc2cc(NC(=O)Nc3ccccc3)ccc2O[C@H]1CN(C)Cc1ccc(C(F)(F)F)cc1	NOMO-1 viab 127.2 (no result: PD-1 reversal)
Cc1ccc2cc3c(nc2c1)N(c1ccccc1)CC3	none
COc1cc(O)c(CC=C(C)C)cc1C(=O)/C=C/c1ccc(O)c(CC=C(C)C)c1	NOMO-1 viab 85.9
Cc1nc(-c2c(C(=O)NN)noc2C)cs1	none (no result: YB-1 expression, NOMO-1 viab, PD-1 reversal)
